According to the supplement of paper PMC5662767:
Where a name gives a salt, the structure may show the parent alone.

Tested on: Drosophila S2 cl14 SmoIP sensor cells
Assay: normalized SmoIP GFP fluorescence (untreated unstimulated = 0%, untreated Hh-stimulated = 100%); higher = more Smo activation sensor fluorescence
Details: compound concentration: 2 uM, 24 h
[1] = stimulation: Hh conditioned medium (+Hh)
[2] = stimulation: mock conditioned medium (-Hh)
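Note: flow cytometry read-out as median GFP intensity of gated cells, compounds added 30 min before Hh-conditioned or mock medium, mock-treated cells serving as unstimulated baseline.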

Compound | normalized SmoIP GFP fluorescence [1] [%] | normalized SmoIP GFP fluorescence [2] [%]
CCNC(=O)c1[nH]nc(-c2cc(Cl)c(O)cc2O)c1-c1ccc(OC)cc1 | 188 | 23.1
Cc1cc2c(F)c(Oc3ncnn4cc(OC[C@@H](C)OC(=O)[C@H](C)N)c(C)c34)ccc2[nH]1 [Brivanib-alaninate] | 117 | 9
CCOC(=O)C1=C(N)Oc2ccc(Br)cc2C1C(C#N)C(=O)OCC (configuration not stated) | 97.9 | 1.03
CN1CCN2c3ccccc3Cc3ccccc3C2C1 (configuration not stated) [Mianserin-hydrochloride] | 115 | 4.04
O=C(O)C(Cc1ccccc1[N+](=O)[O-])=NNc1nc(-c2ccc(Cl)c(Cl)c2)cs1 (mixture of isomers) | 127 | 46.7
CC(C)(C)C#Cc1cc(N(C(=O)[C@H]2CC[C@H](C)CC2)[C@H]2CC[C@H](O)CC2)c(C(=O)O)s1 | 118 | 10.4
CN(C)CCC(c1ccc(Br)cc1)c1ccccn1 (configuration not stated) [brompheniramine] | 138 | -5.17
Cc1cc(Nc2nc(N[C@@H](C)c3ccc(F)cc3)c(C#N)cc2F)n[nH]1 | 109 | -9.04
Cc1ccc(NCCCc2ccccc2)c(N)c1 | 224 | 40.1
CN(C)Cc1ccc(-c2nc3cccc4c3n2CCNC4=O)cc1 | 120 | -14.3
COc1ccc(C2CNC(=O)C2)cc1OC1CCCC1 (configuration not stated) [Rolipram] | 92.5 | -1.88
CCOc1ccc(NC(C)=O)cc1 [phenacetin] | 131 | 9.08
Fc1ccc(C(c2ccc(F)cc2)N2CCN(C/C=C/c3ccccc3)CC2)cc1 [flunarizine-dihydrochloride] | 134 | 6.74
COc1ccc(CNc2nc(N3CCC[C@H]3CO)ncc2C(=O)NCc2ncccn2)cc1Cl [avanafil] | 106 | -2.31
N[C@H]1C[C@@H]1c1ccc(-c2cccc(O)c2)cc1 | 102 | -4.81
CCC(=O)Nc1cccc(Oc2nc(Nc3ccc(N4CCN(C)CC4)cc3OC)ncc2Cl)c1 | 73.7 | -6.51
CCOc1cc2ncc(C#N)c(Nc3ccc(F)c(Cl)c3)c2cc1NC(=O)/C=C/CN(C)C [Pelitinib] | 197 | 9.86
CC(C)C[C@@H](C(=O)N[C@H](C(=O)OC1CCCC1)c1ccccc1)[C@H](O)C(=O)NO [CHR-2797(Tosedostat)] | 108 | 3.72
CC(C)(C)NC(=O)[C@H]1CC[C@H]2[C@@H]3CC[C@H]4NC(=O)C=C[C@]4(C)[C@H]3CC[C@]12C [Finasteride] | 77.5 | -9.32
OC(CN1CCN(c2cccc(Cl)c2)CC1)C(c1ccccc1)c1ccccc1 (configuration not stated) | 109 | -4.89
O=[N+]([O-])c1ccc2c(c1)S(=O)(=O)C=C2 [stattic] | 116 | -1.74
O=C(C=Cc1ccccc1)NC(NC(=S)Nc1ccc(Cl)cc1)C(Cl)(Cl)Cl (configuration not stated) | 88.1 | -1.13
CNCc1cc(-c2ccccc2F)n(S(=O)(=O)c2cccnc2)c1 | 126 | -15.1
CCOC(=O)[C@H](CCc1ccccc1)N[C@@H](C)C(=O)N1Cc2ccccc2C[C@H]1C(=O)O [quinapril-hydrochloride-accupril] | 125 | 2.95

Compound | normalized SmoIP GFP fluorescence [1] [%] | normalized SmoIP GFP fluorescence [2] [%]
OCc1ccc(-c2ccc(-c3ccc(CO)s3)o2)s1 | 111 | -2.08
CCN(Cc1ccncc1)C(=O)C(CO)c1ccccc1 (configuration not stated) [tropicamide] | 104 | -2.82
CCCCNc1ccc(C(=O)OCCN(C)C)cc1 [tetracaine-hydrochloride-pontocaine] | 117 | -6.34
O=C(NOCC(O)CO)c1cc(Br)c(F)c(F)c1Nc1ccc(I)cc1F (configuration not stated) | 132 | 16.8
CC(=O)O[C@]1(C(C)=O)CC[C@H]2[C@@H]3C[C@H](C)C4=CC(=O)CC[C@]4(C)[C@H]3CC[C@@]21C [Medroxyprogesterone-acetate] | 116 | -1.83
CO[C@H]1C[C@@H]2CC[C@@H](C)[C@@](O)(O2)C(=O)C(=O)N2CCCC[C@H]2C(=O)O[C@H]([C@H](C)C[C@@H]2CC[C@@H](O)[C@H](OC)C2)CC(=O)[C@H](C)/C=C(\C)[C@@H](O)[C@@H](OC)C(=O)[C@H](C)C[C@H](C)/C=C/C=C/C=C/1C [Rapamycin] | 26.9 | 19.1
CCc1cccc2c3c([nH]c12)C(CC)(CC(=O)O)OCC3 (configuration not stated) [Etodolac] | 104 | -3.17
O=C(O)/C=C/c1ccc(Cn2ccnc2)cc1 [Ozagrel] | 116 | -2.46
Cn1cc(-c2ccc3nnc(C(F)(F)c4ccc5ncccc5c4)n3n2)cn1 | 96.1 | -2.42
Cc1csc(-c2nnc(Nc3ccc(Oc4ncccc4-c4ccnc(N)n4)cc3)c3ccccc23)c1 | 102 | -0.747
COc1cc(Br)c(Nc2nc(-c3c(C)nc4ncccn34)cs2)c(Br)c1 | 110 | 5.12
COc1ccccc1N1CCN(CCN2C(=O)CC3(CCCC3)CC2=O)CC1 | 102 | -17.9
COc1cc(Nc2c(C#N)cnc3cc(OCCCN4CCN(C)CC4)c(OC)cc23)c(Cl)cc1Cl [Bosutinib] | 143 | 9.08
C=CC(=O)Nc1cccc(Nc2nc(Nc3ccc(Oc4ccnc(C(=O)NC)c4)cc3)ncc2F)c1 | 116 | -1.23
CCOC(=O)C1=C(C)NC(C)=C(C(=O)OC)C1c1cccc([N+](=O)[O-])c1 (configuration not stated) [Nitrendipine] | 117 | -12
OCCn1cc(-c2cnc3nnn(Cc4ccc5ncccc5c4)c3n2)cn1 | 110 | 1.03
COC(=O)N[C@@H](C)CNc1nccc(-c2cn(C(C)C)nc2-c2cc(Cl)cc(NS(C)(=O)=O)c2F)n1 | 170 | 48.8
Cn1c(Nc2ccc(C(F)(F)F)cc2)nc2cc(Oc3ccnc(-c4ncc(C(F)(F)F)[nH]4)c3)ccc21 | 183 | 2.32
O=C(O)CCCN1CCC(O[C@@H](c2ccc(Cl)cc2)c2ccccn2)CC1 [bepotastine-besilate] | 103 | -2.31
CN1CCN(c2nc(C3=C(c4c[nH]c5ccccc45)C(=O)NC3=O)c3ccccc3n2)CC1 [sotrastaurin-aeb071] | 131 | 40.1
C#Cc1cccc(Nc2ncnc3cc(OC)c(OCCCCCCC(=O)NO)cc23)c1 | 128 | 29.7
NC(=O)[C@@H](CCC(F)(F)F)N(Cc1ccc(-c2ncon2)cc1F)S(=O)(=O)c1ccc(Cl)cc1 | 116 | 0.489
CN1C(C(=O)Nc2ccccn2)=C(O)c2sc(Cl)cc2S1(=O)=O [lornoxicam-xefo] | 129 | -4.89
CN1CCc2c(c3ccccc3n2Cc2ccc(C(=O)NO)cc2)C1 [tubastatin-a] | 108 | -3.05

Compound | normalized SmoIP GFP fluorescence [1] [%] | normalized SmoIP GFP fluorescence [2] [%]
O=C1[C@H](Cc2ccc(O)cc2)N2C(=O)CCN(C(=O)NCc3ccccc3)[C@H]2CN1Cc1cccc2ccccc12 | 125 | -2.82
CCCOc1ccc(C(=O)OCCN(CC)CC)cc1N [proparacaine-hcl] | 111 | -2.48
CCc1cccc(CC)c1NC(=O)N1Cc2[nH]nc(NC(=O)c3ccc(N4CCN(C)CC4)cc3)c2C1 | 121 | 3.18
O=C1NC(=O)/C(=C/c2ccc3c(c2)OC(F)(F)O3)S1 | 114 | 7.01
COCC[n+]1c2c(n(Cc3cnccn3)c1C)C(=O)c1ccccc1C2=O | 101 | -12.7
O=C(NCCCNc1nc(Nc2cccc(NC(=O)N3CCCC3)c2)ncc1I)c1cccs1 | 257 | 78.4
CN(C)CC[C@H](CSc1ccccc1)Nc1ccc(S(=O)(=O)NC(=O)c2ccc(N3CCN(Cc4ccccc4-c4ccc(Cl)cc4)CC3)cc2)cc1[N+](=O)[O-] | 109 | 2.97
C1=C/COCc2cc(ccc2OCCN2CCCC2)Nc2nccc(n2)-c2cccc(c2)COC/1 [pacritinib-sb1518] | 114 | 1.72
CNC(=O)c1cc(Oc2ccc(NC(=O)Nc3ccc(Cl)c(C(F)(F)F)c3)c(F)c2)ccn1 | 100 | 27.4
CC(C)c1cc(C(C)C)c(CC(=O)NS(=O)(=O)Oc2c(C(C)C)cccc2C(C)C)c(C(C)C)c1 [Avasimibe(CI-1011)] | 111 | -15.8
C=C[C@@]1(C)CC(=O)[C@]2(O)[C@@]3(C)[C@@H](O)CCC(C)(C)[C@@H]3[C@H](O)[C@H](OC(C)=O)[C@@]2(C)O1 [forskolin] | 137 | -10
COc1cc2c(cc1OC)CN(CCc1ccc(NC(=O)c3cc(OC)c(OC)cc3NC(=O)c3cnc4ccccc4c3)cc1)CC2 [tariquidar] | 120 | 2.77
CC(C)(C)NC[C@H](O)COc1nsnc1N1CCOCC1 [timolol-maleate] | 111 | -1.51
CCCCCCCCCCCCc1ccc(S(=O)(=O)Nc2nncs2)cc1 | 111 | 1.03
Cc1ccc(C(=O)Nc2cccc(C(F)(F)F)c2)cc1Nc1nc(-c2cccnc2)nc2c1cnn2C | 140 | -9.04
CNC(=O)c1ccc2cc([C@@]3(O)CCn4cncc43)ccc2c1 | 104 | -1.56
CC(C)c1cc(C(=O)N2Cc3ccc(CN4CCN(C)CC4)cc3C2)c(O)cc1O | 107 | 13.8
Nc1nc(=O)n([C@@H]2CS[C@H](CO)O2)cc1F [Emtricitabine] | 111 | -14.7
Cc1ccc(-c2c(-c3nn(C)c4ncnc(N5CC[C@H](N6CCCCC6)C5)c34)cnn2C)cc1 | 114 | -2.71
CN(Cc1cnc2nc(N)nc(N)c2n1)c1ccc(C(=O)N[C@@H](CCC(=O)O)C(=O)O)cc1 [Abitrexate] | 200 | 13.3
NC12CC3CC(CC(C3)C1)C2 [Amantadine-hydrochloride(Symmetrel)] | 110 | -4.08
CN(C)c1ccc(-c2nc3ncc(Cl)c(N4CCN(CC(=O)Nc5nccs5)CC4)c3[nH]2)cc1 | 125 | 6.74
COCCOc1ccc2c(c1)ncn2-c1ccc2cccc(N3CCC(N)CC3)c2n1 | 264 | 80
